A selection: hits, their analogues and other compounds. The true share with any hit is near 19%.
DT40 TDP1 no CPT: qHTS for Inhibitors of human tyrosyl-DNA phosphodiesterase 1 (TDP1): qHTS in cells in absence of CPT; Potency, µM (titrated, usually from 46.2 µM), for inactives: at the top dose activity change, negative = growth inhibition, hits mostly inhibitors; actives 15% (n = 420,000); DT40 Tdp1-/- hTDP1 cells, no CPT, ATP luminescence, 48 h; note: nearly all actives have a fitted effect of over 55% in size
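DT40 Tdp1-/-;hTDP1 cells, no CPT (DMSO vehicle only), 400 cells/well; compounds pin-transferred; ≥48 hr, 37 °C; CellTiter-Glo 30 min RT dark, luminescence read.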
KB-V1 cytotox: qHTS assay for MDR1-selective chemotherapeutics: Primary screen using the drug-selected MDR subline cells KB-V1. KB-V1 MDR cells viability, CellTiter-Glo, 72 h. actives 3.4% (n = 400,000). Potency, µM (series often up to 46.1 µM), hits mostly cytotoxic; note: nearly all actives have a fitted effect of over 60% in size
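Cytotoxicity toward P-gp-expressing KB-V1 cells was determined as loss of CellTiter-Glo luminescence after 72 h at 37 degrees C. Compounds were tested in quantitative HTS format across a concentration range, with curves fitted to normalized data.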
TDP1 cell CPT: qHTS for Inhibitors of human tyrosyl-DNA phosphodiesterase 1 (TDP1): qHTS in cells in presence of CPT; actives 12% (n = 420,000); chicken DT40 Tdp1-/-;hTDP1 cells + 20 nM CPT, ATP luminescence, 48 h; Potency, µM (doses to about 46.2 µM), for inactives: at the top dose activity change, negative = growth inhibition, usual class: inhibitors; AID 686979, 2013; note: nearly all actives have a fitted effect of over 55% in size
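Chicken DT40 Tdp1-/- cells complemented with human TDP1, 400 cells/well, exposed to compounds plus 20 nM camptothecin for at least 48 h at 37 C; viability read as ATP content by CellTiter-Glo luminescence.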
KB-3-1 cytotox: qHTS assay for MDR1-selective chemotherapeutics: Primary screen using the parental adenocarcinoma cell KB-3-1; Potency, µM (top dose mostly 46.1 µM), actives largely listed as cytotoxic; KB-3-1 viability, CellTiter-Glo ATP luminescence, 72 h; actives 1.4% (n = 400,000); note: nearly all actives have a fitted effect of over 60% in size
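KB-3-1 parental drug-naive adenocarcinoma cells in DMEM/10% FBS, incubated 72 h at 37 C with pin-transferred compounds across a concentration series. Viability by CellTiter-Glo luminescence; concentration-response curves fitted after normalization.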
HT1080 IDH1KD tx: qHTS for induction of synthetic lethality in tumor cells producing 2HG: qHTS for the HT-1080-IDH1KD cell line; Potency, µM (titrated, usually from 46.1 µM), without a hit: at the top dose activity, negative = toxicity, most hits filed as cytotoxic; HT-1080 IDH1 knockdown viability, ATP luminescence, 48 h; AID 686971, 2013; actives 2% (n = 360,000);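 note: 0% = DMSO wells and -100% = cell-free medium wells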
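Knockdown cells (IDH1KD HT-1080) received compounds 2 h after plating at 750 cells/well and were kept 48 h at 37 °C in 5% FBS RPMI. A CellTiter-Glo luminescence read gave % activity for curve fitting.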
HT1080NT lethal: qHTS for induction of synthetic lethality in tumor cells producing 2HG: qHTS for the HT-1080-NT fibrosarcoma cell line. HT-1080-NT fibrosarcoma viability, CellTiter-Glo ATP luminescence, 48 h. Potency, µM (top dose mostly 46.1 µM), for inactives: at the top dose activity, negative = less viability, most hits filed as cytotoxic. actives 1.6% (n = 360,000). AID 686970, 2013;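 note: NT is the 2HG producing partner of a matched IDH1 knockdown line; 0% = DMSO-treated cells and -100% = media-only wells without cells; nearly all actives have a fitted effect of over 55% in size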
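750 cells/well, RPMI + 5% FBS; 2 h settle, compound pin-transfer, 48 h at 37 degrees C. CellTiter-Glo 10 min RT, luminescence. Normalized to DMSO and media-only wells.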
An asterisk follows results filed as active; i = inactive; ? = inconclusive; . = no result shown; ! = a repeat was not active; [ ] = remark or other dose. Calls come from the whole dose curve; as a rule, active = well fitted curve in the direction sought with a large enough effect; inconclusive = small, poorly fitted or top-dose-only effect, or another doubt; inactive = no such curve, though single readings can be large; an effect the other way counts as inactive or inconclusive. Unless noted, % is set by controls: 0 for no effect and ±100 for the full control effect; potency is the fitted concentration of half-maximal effect.

SMILES | DT40 TDP1 no CPT | KB-V1 cytotox | TDP1 cell CPT | KB-3-1 cytotox | HT1080 IDH1KD tx | HT1080NT lethal
COc1cccc(-c2cnc3c(NC(C)=O)cc(-c4ccccc4OC)cn23)c1 | 16.4µM* | i | 18.4µM* | i | ? | ?
CCCCN(CCCC)C(=O)CSc1nnc(-c2cc(OC)c(OC)c(OC)c2)o1 | 14.1µM* | 12.6µM* | 17.8µM* | ? | -12.4% | 7.9%
COc1cccc(NC(=O)c2cc(CN3CCOCC3)on2)c1 | 10.1% | i | 17.2% | i | . | .
COc1cc(=O)n2c(c1C(=O)NCc1ccco1)CCN(C(=O)c1ccc(C)c(C)c1)CC2 | -4.9% | . | -17.2%[9.04 µM] | . | . | .
COc1ccc2nc(NC(=O)c3ccc([N+](=O)[O-])o3)sc2c1 | 13µM* | ? | 23.1µM* | 18.4µM* | 18.4µM* | ?
COc1cc2oc(=O)cc(-c3ccc(-c4ccc(OC(F)(F)F)cc4)cc3)c2c(OC)c1OC | 11.6µM* | i | 16.4µM* | i | 12.4% | 15.6%
CCc1ccc(S(=O)(=O)Nc2cccc(-c3ccc(OC)nn3)c2)s1 | 9.2µM* | ? | 11.6µM* | ? | . | .
CC(C)(C)OC(=O)N1CCC(c2c(C(=O)NCCCN3CCc4ccccc4C3)cnn2-c2ccccc2)CC1 | 23.1µM* | i | ? | i | . | .
COc1ccc(NC(=O)Cn2c(SCc3c(F)cccc3Cl)nc3ccncc32)cc1OC | -19.8% | i | -25.7% | i | . | .
CCOC(=O)c1cnc(SCC(=O)N2CCOCC2)nc1N | -12.7% | i | -7.5% | i | 21.9% | 23.9%
CCOC(=O)c1ccc(NS(=O)(=O)c2ccc(SC)cc2)cc1 | ? | 23.1µM* | ? | i | -11.0% | 0.7%
COc1ccc(S(=O)(=O)NCc2csc(C)n2)cc1OC | 12.2% | i | 7.4% | i | 3.2% | 4.7%
COc1cccc(Nc2nc3ccccc3nc2NS(=O)(=O)c2cccs2)c1 | 10.3µM* | i | 9.2µM* | ? | -25.1% | -19.4%
O=c1c(-c2ccccc2)c(O)c2c(n1-c1ccccc1)CCCC2 | -19.9% | ? | 5.8% | i | -0.7% | 5.9%
CCc1ccc(NC(=O)CSC2=Nc3ccccc3C3=NC(CCC(=O)NCCc4ccccc4)C(=O)N23)cc1 (centres undefined) | ? | i | 23.1µM* | i | . | .
CC(C)c1ccc(/C=C2\SC(=S)N(CCC(=O)NCCCn3ccnc3)C2=O)cc1 | ? | i | ? | i | -22.4% | ?
CS(=O)(=O)c1ccc2nc(NC(=O)CCS(=O)(=O)c3ccccc3)sc2c1 | 5.17µM* | i | 5.17µM* | i | 20.6µM* | -25.8%
CCCn1c(SCC(=O)Nc2nc3ccccc3s2)nc2c1c(=O)n(C)c(=O)n2C | 23.1µM* | i | 23.1µM* | i | -19.8% | -10.4%
N#C/C(=C\c1ccc(OCc2ccccc2)cc1)C(=O)Nc1nc2c(s1)CCN(Cc1ccccc1)C2 | 20.6µM* | ? | 23.1µM* | ? | 19.5% | 12.5%
O=C(NCCNC(=O)c1cc(OCC(F)(F)F)ccc1OCC(F)(F)F)Nc1ccc(OC(F)(F)F)cc1 | 23.1µM* | i | ? | i | -17.9% | -25.8%
Cc1ccc(NC(=O)CCC(=O)N2CCSc3ccccc32)cc1 | ? | . | 16.4µM* | . | . | .

Screening results: PubChem, National Center for Advancing Translational Sciences (NCATS)
